This is an account of results in PubChem BioAssay (NCI).

This is part of a sample that, as a whole, favours compounds with a hit. Of some 79,000 tested, about 15% had one in any assay. A number with no mark means an inactive call. Calls of active or inactive are those of the source. Cut-off read from the data, not from the text of the source: active = growth inhibition above about 70%; inactive = the rest.

One assay in a line: NCI Yeast Anticancer Drug Screen. Data for the sgs1 mgt1 strain (AID 161).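 Note: 0% = growth of cultures given vehicle only.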 Conditions: S. cerevisiae sgs1 mgt1 strain, at 5.0 µM (retest, dose inferred, filed as 0.5), stronger effect = higher value. Put shortly:
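Mutant yeast exposed to compound; growth scored against vehicle-only wells.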
As for `O=C(OC1C2CCC2C2CC21)c1ccc([N+](=O)[O-])cc1[N+](=O)[O-]` (stereo not drawn), the growth inhibition is 24%.

For `N#CCc1nc2c(s1)C(=O)c1ccccc1C2=O`, the growth inhibition was 47%.

For the compound `CC1=C(C(=S)Nc2ccc(Cl)c(C(=O)OC(C)C)c2)SCCO1`, the growth inhibition is 27%.

As to `O=C1C(Cl)=C(c2ccc([N+](=O)[O-])cc2)C(=O)c2c(O)cccc21`, the growth inhibition is 28%.

Take `CCOc1ccc2nc(C)cc(C)c2c1`: the growth inhibition is -7%.

For the compound `CN(C)CC(O)c1cc(-c2ccc(Cl)cc2)nc2c(Cl)cc(Cl)cc12` (stereo not drawn), the growth inhibition is 41%.

Consider `CCCC(=S)N1CCOCC1`, for which the growth inhibition was -1%.

For the compound `C/C(=C/CC1CCC2C3=CCC4CC(O)CCC4(C)C3CCC12C)C(C)C(C)C` (stereo not drawn), the growth inhibition was 2%.

As for `NCC(O)CSc1ccc(Cl)c(Cl)c1` (stereo not drawn), the growth inhibition is 1%.

As for `CCCCCCCCC(=O)NCCCNCCCNC(=O)CCCCCCCC`, the growth inhibition is -4%.

As for `O=C1c2ccc(O)cc2C(=O)c2c1ccc(O)c2O`, the growth inhibition was 46%.

With `Clc1nc(Cl)c(Cl)c(-c2ccccc2)n1`, the growth inhibition was 18%.

`Cc1ccc(-c2c(C#N)c(-c3ccc(Cl)cc3)c(C#N)c(=O)n2NS(=O)(=O)c2ccccc2)cc1`: the growth inhibition was 28%.

Consider `CC(CCC(=O)O)(c1cc(Br)c(O)c(Br)c1)c1cc(Br)c(O)c(Br)c1`, for which the growth inhibition is -2%.

Turning to `N#CC(C(=O)CCCC(=O)Nc1ccc(Cl)cc1)c1ccccc1Cl` (stereo not drawn), the growth inhibition was 9%.

On to `Cc1ccc(S(=O)(=O)S/C(=N\c2ccccn2)Nc2ccccn2)cc1`, for which the growth inhibition is 90% (active).

Turning to `NC(=O)C1CCCN1C(=O)C1CCCN(Cc2cc(CN3CCCC(C(=O)N4CCCC4C(N)=O)C3)cc(CN3CCCC(C(=O)N4CCCC4C(N)=O)C3)c2)C1` (stereo not drawn), the growth inhibition was -1%.

Take `O=C(/C=C\c1cccc2ccccc12)c1ccccn1`: the growth inhibition was 12%.

Take `COC(=O)c1cccc2c1C(=O)c1ccccc1-2`: the growth inhibition was -8%.

`Cn1c(=S)c2[nH]c(SCCN3CCCCC3)nc2n(C)c1=O`: the growth inhibition was 20%.

`CN(C)CCCSc1c2ccccc2nc2cccc([N+](=O)[O-])c12`: the growth inhibition is -8%.

For the compound `CCCCCCCCN(CCCCCCCC)CC(O)c1cc(-c2ccc(Cl)cc2)nc2c(Cl)cccc12` (stereo not drawn), the growth inhibition was -3%.

For `CCCCCCCCCCCCS`, the growth inhibition is -3%.

On to `COC(=O)c1nc(=S)[nH]c(C(=O)OC)c1C(=O)c1ccc([N+](=O)[O-])cc1`, for which the growth inhibition was -5%.

Regarding `Cc1[nH]c2ccccc2c1C1=CC2(C)Nc3ccccc3C2C(C)(C)C1` (stereo not drawn), the growth inhibition is -4%.

`CCCCCCCCN(CCCCCCCC)CC(O)c1cc(-c2ccc(OC)cc2)nc2cc(Cl)ccc12` (stereo not drawn): the growth inhibition was 17%.

For `O=C(CC(C[N+](=O)[O-])c1ccc2c(c1)OCO2)c1ccccc1` (stereo not drawn), the growth inhibition is -1%.

As for `CN(C)CCN(C)CCC(=O)/C=C/c1ccccc1`, the growth inhibition is 98% (active).

As to `NC(N)=NC(N)=Nc1ccc(-c2ccccc2)cc1`, the growth inhibition is 2%.

For the compound `O=[N+]([O-])c1ccccc1NCCO`, the growth inhibition was -2%.

`Cn1c2c(c3ccccc31)CCN(CCN1CCN(c3cccc(Cl)c3)CC1)C2=O`: the growth inhibition is 1%.

As for `CC(=O)Oc1c2c(c(C)c3ccccc13)C(=O)c1cccnc1C2=O`, the growth inhibition is 5%.

`O=C(/C(=C/c1ccc2c(c1)OCO2)c1ccccc1)c1ccc(OCCN2CCCC2)cc1`: the growth inhibition was -3%.

For `O=C1C(=O)c2cc(Cl)ccc2-c2ccc(Cl)cc21`, the growth inhibition was 33%.

As to `C/C(=N/NC(=O)Nc1ccc(N=Nc2ccccc2)cc1)c1cccnc1`, the growth inhibition is 2%.

As to `CC(Cl)C(=O)Nc1cc2ccccc2oc1=O` (stereo not drawn), the growth inhibition is 6%.

In the case of `CC(C)c1ccc2c(c1)CCC1C(C)(CN)CCCC21C` (stereo not drawn), the growth inhibition is 35%.

`CN(NC1OC(=O)c2ccccc21)c1ccc(C(F)(F)F)cc1[N+](=O)[O-]` (stereo not drawn): the growth inhibition was 43%.

As to `CCCC(CC)c1c(O)c(O)c(C(CC)CCC)c(C(CC)CCC)c1C(CC)CCC` (stereo not drawn), the growth inhibition is -10%.

Staying with this assay, now noted: S. cerevisiae sgs1 mgt1 strain, at 50.0 µM (retest, dose inferred, filed as 5.0), stronger effect = higher value.
As for `O=C(OC1C2CCC2C2CC21)c1ccc([N+](=O)[O-])cc1[N+](=O)[O-]` (stereo not drawn), the growth inhibition is 98% (active).

Take `N#CCc1nc2c(s1)C(=O)c1ccccc1C2=O`: the growth inhibition is 100% (active).

As for `CC1=C(C(=S)Nc2ccc(Cl)c(C(=O)OC(C)C)c2)SCCO1`, the growth inhibition is 90% (active).

Regarding `O=C1C(Cl)=C(c2ccc([N+](=O)[O-])cc2)C(=O)c2c(O)cccc21`, the growth inhibition is 95% (active).

As for `CCOc1ccc2nc(C)cc(C)c2c1`, the growth inhibition was 60%.

For `CN(C)CC(O)c1cc(-c2ccc(Cl)cc2)nc2c(Cl)cc(Cl)cc12` (stereo not drawn), the growth inhibition is 99% (active).

Take `CCCC(=S)N1CCOCC1`: the growth inhibition is -1%.

As to `C/C(=C/CC1CCC2C3=CCC4CC(O)CCC4(C)C3CCC12C)C(C)C(C)C` (stereo not drawn), the growth inhibition was 66%.

In the case of `NCC(O)CSc1ccc(Cl)c(Cl)c1` (stereo not drawn), the growth inhibition was 16%.

Take `CCCCCCCCC(=O)NCCCNCCCNC(=O)CCCCCCCC`: the growth inhibition is -4%.

Take `O=C1c2ccc(O)cc2C(=O)c2c1ccc(O)c2O`: the growth inhibition was 96% (active).

As for `Clc1nc(Cl)c(Cl)c(-c2ccccc2)n1`, the growth inhibition was 77% (active).

Regarding `Cc1ccc(-c2c(C#N)c(-c3ccc(Cl)cc3)c(C#N)c(=O)n2NS(=O)(=O)c2ccccc2)cc1`, the growth inhibition is 58%.

In the case of `CC(CCC(=O)O)(c1cc(Br)c(O)c(Br)c1)c1cc(Br)c(O)c(Br)c1`, the growth inhibition was 75% (active).

On to `N#CC(C(=O)CCCC(=O)Nc1ccc(Cl)cc1)c1ccccc1Cl` (stereo not drawn), for which the growth inhibition is 4%.

Turning to `Cc1ccc(S(=O)(=O)S/C(=N\c2ccccn2)Nc2ccccn2)cc1`, the growth inhibition was 5%.

Consider `NC(=O)C1CCCN1C(=O)C1CCCN(Cc2cc(CN3CCCC(C(=O)N4CCCC4C(N)=O)C3)cc(CN3CCCC(C(=O)N4CCCC4C(N)=O)C3)c2)C1` (stereo not drawn), for which the growth inhibition was -8%.

For the compound `O=C(/C=C\c1cccc2ccccc12)c1ccccn1`, the growth inhibition was 99% (active).

Take `COC(=O)c1cccc2c1C(=O)c1ccccc1-2`: the growth inhibition was -11%.

In the case of `Cn1c(=S)c2[nH]c(SCCN3CCCCC3)nc2n(C)c1=O`, the growth inhibition is 69%.

In the case of `CN(C)CCCSc1c2ccccc2nc2cccc([N+](=O)[O-])c12`, the growth inhibition was -3%.

In the case of `CCCCCCCCN(CCCCCCCC)CC(O)c1cc(-c2ccc(Cl)cc2)nc2c(Cl)cccc12` (stereo not drawn), the growth inhibition is 20%.

As to `CCCCCCCCCCCCS`, the growth inhibition is -1%.

On to `COC(=O)c1nc(=S)[nH]c(C(=O)OC)c1C(=O)c1ccc([N+](=O)[O-])cc1`, for which the growth inhibition was 80% (active).

As to `Cc1[nH]c2ccccc2c1C1=CC2(C)Nc3ccccc3C2C(C)(C)C1` (stereo not drawn), the growth inhibition was 23%.

Regarding `CCCCCCCCN(CCCCCCCC)CC(O)c1cc(-c2ccc(OC)cc2)nc2cc(Cl)ccc12` (stereo not drawn), the growth inhibition is 85% (active).

Turning to `O=C(CC(C[N+](=O)[O-])c1ccc2c(c1)OCO2)c1ccccc1` (stereo not drawn), the growth inhibition is -50%.

Take `CN(C)CCN(C)CCC(=O)/C=C/c1ccccc1`: the growth inhibition is 99% (active).

For `NC(N)=NC(N)=Nc1ccc(-c2ccccc2)cc1`, the growth inhibition is 97% (active).

Regarding `O=[N+]([O-])c1ccccc1NCCO`, the growth inhibition is -12%.

As to `Cn1c2c(c3ccccc31)CCN(CCN1CCN(c3cccc(Cl)c3)CC1)C2=O`, the growth inhibition was 1%.

Consider `CC(=O)Oc1c2c(c(C)c3ccccc13)C(=O)c1cccnc1C2=O`, for which the growth inhibition was 6%.

`O=C(/C(=C/c1ccc2c(c1)OCO2)c1ccccc1)c1ccc(OCCN2CCCC2)cc1`: the growth inhibition was -16%.

On to `O=C1C(=O)c2cc(Cl)ccc2-c2ccc(Cl)cc21`, for which the growth inhibition was 95% (active).

Take `C/C(=N/NC(=O)Nc1ccc(N=Nc2ccccc2)cc1)c1cccnc1`: the growth inhibition was 21%.

For the compound `CC(Cl)C(=O)Nc1cc2ccccc2oc1=O` (stereo not drawn), the growth inhibition is 4%.

`CC(C)c1ccc2c(c1)CCC1C(C)(CN)CCCC21C` (stereo not drawn): the growth inhibition was 100% (active).

Regarding `CN(NC1OC(=O)c2ccccc21)c1ccc(C(F)(F)F)cc1[N+](=O)[O-]` (stereo not drawn), the growth inhibition is 49%.

As to `CCCC(CC)c1c(O)c(O)c(C(CC)CCC)c(C(CC)CCC)c1C(CC)CCC` (stereo not drawn), the growth inhibition is 76% (active).
